{"source": "PubChem BioAssay (NCATS)", "note": "Active and inactive are the calls of the source. Where a call stands in place of a potency, no number is given. Calls follow the shape of the dose curve; as a rule, active = well fitted cell-killing curve with a large enough effect; inconclusive = small, poorly fitted or top-dose-only effect; inactive = flat fitted curve, though single readings scatter. Potency is read from the fitted curve at half-maximal effect.", "data": [{"test": "Cell Viability - LYMP1-003 - Assay at 24 hr (AID 963)", "conditions": "LYMP1-003 lymphoblastoid cell viability; series mostly up to 92.2 µM", "excerpt": "NIH Chemical Genomics Center [NCGC]\nNIH Molecular Libraries Screening Centers Network [MLSCN]\nNational Institutes of Environmental Health Sciences [NIEHS]\nNational Toxicology Program [NTP]\nWe have developed a 1536-well cell-based assay for quantitative high throughput screening (qHTS) against a number of cell lines to determine in vitro cytotoxicity of small molecules. This particular assay uses a human lymphoblastoid cell line (LYMP1-003) purchased from Coriell Institute for Medical Research.\nNCGC Assay Protocol Summary:\nThe CellTiter-Glo luminescent cell viability assay (Promega) is a homogeneous method to measure the number of viable cells in culture. The end point readout of this assay is based on quantitation of intracellular ATP, an indicator of metabolic activity, using the luciferase reaction. Luciferase catalyzes the oxidation of beetle Luciferin to oxyluciferin and light in the presence of ATP. The luminescent signal is proportional to amount of ATP present.\nUsing the CellTiter-Glo luminescent cell viability assay, the amount of cellular ATP was measured in the lymphoblastoid cell line with complete culture medium following compound treatment for 24 hours. The assay was performed in opaque white Kalypsys 1536-well plates. In the screen, tetraoctylammonium bromide was used as positive control. Library compounds were measured for their ability to cause acute toxicity in the cell line, as reflected by a decrease in intracellular ATP levels, in a concentration-dependent manner. […] AC50 values were determined from concentration-response data modeled with the standard Hill equation.\nqHTS protocol for CellTiter Glo lymphoblastoid cellular assay\n[Step] [Parameter] [Value] [Description]\n1. Reagent; 5 uL; 2500 lymphoblastoid cells/well\n2. Time; 5 hr; 37 C incubation\n4. Controls; 23 nL; Tetraoctylammonium bromide 6.4pM to 92 uM\n5. Time; 24 hr; 37 C incubation\n6. Reagent; 5 uL; CellTiter Glo reagent\n7. Time; 30 min; Room Temperature\n8. Detection; Luminescence; Viewlux plate reader\nKeywords: cell viability, cytotoxicity, lymphoblastoid cell line, luminescence, NTPHTS, NTPHTS_NCGC, NIEHS, DSSTox, MLSMR, MLSCN, NIH Roadmap, qHTS, NCGC", "values": [{"smiles": "Cc1nnc(NS(=O)(=O)c2ccc(N)cc2)s1", "Potency": "inactive"}, {"smiles": "COc1ccc2cc3[n+](cc2c1OC)CCc1cc2c(cc1-3)OCO2", "Potency": "inactive"}, {"smiles": "CC1=NN(c2ccccc2)C(=O)C1", "Potency": "inactive"}, {"smiles": "CCc1cc(C(N)=S)ccn1", "Potency": "inactive"}, {"smiles": "Cc1ccnc2c1NC(=O)c1cccnc1N2C1CC1", "Potency": "inactive"}, {"smiles": "CC[C@H](C)C(=O)O[C@H]1C[C@@H](C)C=C2C=C[C@H](C)[C@H](CC[C@@H]3C[C@@H](O)CC(=O)O3)[C@H]21", "Potency": "inactive"}, {"smiles": "Cc1cc(NS(=O)(=O)c2ccc(N)cc2)no1", "Potency": "inactive"}, {"smiles": "NNC(=O)c1ccncc1", "Potency": "inactive"}, {"smiles": "Cc1ncc([N+](=O)[O-])n1CCO", "Potency": "inactive"}, {"smiles": "NC(N)=NC(N)=NCCc1ccccc1", "Potency": "inactive"}, {"smiles": "O=C(O)c1cc(=O)[nH]c(=O)[nH]1", "Potency": "inactive"}, {"smiles": "N=C(N)c1ccc(OCCCCCOc2ccc(C(=N)N)cc2)cc1", "Potency": "inactive"}, {"smiles": "O=C(N[C@H](CO)[C@H](O)c1ccc([N+](=O)[O-])cc1)C(Cl)Cl", "Potency": "inactive"}, {"smiles": "CN(C)c1ccc(C(=C2C=CC(=[N+](C)C)C=C2)c2ccc(N(C)C)cc2)cc1", "Potency": "7.94 µM (active)"}, {"smiles": "Cc1noc(NS(=O)(=O)c2ccc(N)cc2)c1C", "Potency": "inactive"}, {"smiles": "C[C@]12C=CC(=O)C=C1CC[C@@H]1[C@@H]2C(=O)C[C@@]2(C)[C@H]1CC[C@]2(O)C(=O)CO", "Potency": "inactive"}]}]}
